Test in all cases: PBM binding z-score (relative to random genomic background probes); higher = stronger binding; sequences stand for … in GC…GCGATTGACAGCGTAGAATGAAGG
Test [1] deals with FXR:RXRa (NR concentration 270 nM, RXRa partner concentration 90 nM). In a few lines: (§1)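 Ligand-free nuclear receptor dimers were bound for 1 h to custom Agilent 4×180K protein-binding microarrays. Detection used antibodies against each partner (one per run). Binding z-scores rest on regression-normalized fluorescence, with random background probes as the reference.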
For test [2], the system named is LXRa:RXRa (NR concentration 270 nM, RXRa partner concentration 90 nM). In a few lines:
as §1

Test [3] relates to LXRa homodimer (NR concentration 270 nM). The method, boiled down: as §1
The subject of test [4] is LXRb:RXRa (NR concentration 270 nM, RXRa partner concentration 90 nM). In a few lines: as §1
The subject of test [5] is LXRb homodimer (NR concentration 270 nM). The method, boiled down: as §1
In test [6] the test system is PPARa:RXRa (NR concentration 270 nM, RXRa partner concentration 90 nM). In a few lines:
as §1

Test [7] has as its system PPARg:RXRa (NR concentration 180 nM, RXRa partner concentration 90 nM). In a few lines: as §1
Test [8] relates to PPARg:RXRa 270nM:90nM, anti-RXR (NR concentration 270 nM, RXRa partner concentration 90 nM). In a few lines:
as §1

In test [9] the test system is PPARg:RXRa 30nM:10nM, anti-RXR (NR concentration 30 nM, RXRa partner concentration 10 nM). In a few lines:
as §1

The subject of test [10] is PPARg:RXRa 90nM:30nM, anti-RXR (NR concentration 90 nM, RXRa partner concentration 30 nM). In a few lines: as §1
Test [11] concerns PPARg:RXRa DBDmut IVT, anti-RXR (DBD mutation: RXRa K156A/R161A, NR concentration 270 nM, RXRa partner concentration 90 nM). The method, boiled down: as §1
Test [12] concerns PPARg:RXRa IVT, anti-PPARg (NR concentration 270 nM, RXRa partner concentration 90 nM). In a few lines:
as §1

Test [13] deals with PPARg DBDmut:RXRa IVT, anti-PPARg (DBD mutation: PPARg1 K132A/R137A, NR concentration 270 nM, RXRa partner concentration 90 nM). The method, boiled down: as §1
In test [14] the test system is PPARg DBDmut IVT, anti-PPARg (DBD mutation: PPARg1 K132A/R137A, NR concentration 270 nM). The method, boiled down: as §1
Test [15] has as its system PPARg homodimer (NR concentration 180 nM). The method, boiled down:
as §1

Test [16] has as its system PXR:RXRa (NR concentration 270 nM, RXRa partner concentration 90 nM). In a few lines: as §1
For test [17], the system named is PXR homodimer (NR concentration 270 nM). The method, boiled down:
as §1

Test [18] relates to RARa:RXR (NR concentration 270 nM, RXRa partner concentration 90 nM). The method, boiled down: as §1
Test [19] concerns RARa homodimer (NR concentration 270 nM). The method, boiled down:
as §1

The subject of test [20] is RARb:RXRa (NR concentration 270 nM, RXRa partner concentration 90 nM). In a few lines:
as §1

On to CTCGAAAGGTCGTGCTCAGCTGAGTATACCAAAC, for which the PBM binding z-score in test [1] is 4.95; in test [2], 3.96; in test [3], -0.247; in test [4] it was 3.26; in test [5] it was 0.329; in [6], 4.67. For the same sequence, the PBM binding z-score was found to be 2.52 in test [7]; 3.89 in [8]; 0.929 in [9]; 2.38 in test [10]; 0.87 in test [11]; 1.49 in test [12]. Further, the PBM binding z-score in test [13] was 0.246; in test [14], 0.618; in test [15], 1.59; in test [16] it was 2.99; in test [17] it was -0.206; in test [18], 3.49. For the same sequence, the PBM binding z-score amounted to 0.13 in test [19] and 3.72 in [20].

As for CGTCCAAGGTCATAGGAGGTCAGTGGAGACAGAT, the PBM binding z-score came out at 7.92 in test [1]; 7.55 in [2]; 5.5 in test [3]; 6.44 in [4]; 1.44 in test [5]; 5.76 in test [6]. Further, the PBM binding z-score is 5.84 in test [7]; 5.73 in test [8]; 2.93 in test [9]; 4.69 in [10]; 3.31 in test [11]; 4.65 in test [12]. Also, the PBM binding z-score was 1.06 in test [13]; -0.0581 in [14]; 7.55 in test [15]; 6.94 in [16]; 6.61 in test [17]; 5.94 in test [18]. Further, the PBM binding z-score came to 4.42 in [19] and 5.39 in test [20].

Consider GCTCTGAGGACAAGGTCAGAGCTTTGTCCGTAGA, for which the PBM binding z-score in [1] is 1.69; in test [2], 1.56; in test [3], -0.176; in test [4], 1.45; in test [5], -0.782; in test [6] it was 2.3. Further, the PBM binding z-score in test [7] came out at 1.02; in test [8], 2.06; in test [9], 0.095; in test [10], 1.22; in test [11], 0.898; in [12], 1.09. In addition, the PBM binding z-score in test [13] is -0.229; in test [14], -0.596; in test [15], 0.274; in [16] it was 2; in [17] it was -0.088; in test [18], 2.88. Besides, the PBM binding z-score in test [19] is -0.844; in [20], 3.61.

On to CAAACTAGGTCACATAGGTCAAAGTCCGTGCGTA, for which the PBM binding z-score in test [1] is 6.12; in test [2], 5.33; in test [3], 4.86; in test [4], 5.05; in [5], 1.48; in test [6], 5.74. Besides, the PBM binding z-score in [7] was 9.47; in [8], 7.44; in [9], 6.05; in test [10], 7.51; in test [11] it was 8.33; in [12], 8.57. The PBM binding z-score turned out to be 3 in [13]; 4.3 in test [14]; 4.12 in test [15]; 5.04 in test [16]; 4 in [17]; 5.51 in test [18]. The PBM binding z-score in test [19] amounted to 2.09; in [20], 4.7.

Turning to GTACCAAGGTGAATAGCTCGTTGATGAGTAGGCG, the PBM binding z-score in [1] was -0.0145; in test [2] it was 0.0679; in [3], -0.285; in test [4], -0.246; in test [5], -0.451; in [6], 0.416. Further, the PBM binding z-score in [7] is 0.554; in [8] it was 0.238; in test [9] it was -0.33; in test [10] it was -0.123; in test [11], 1.55; in test [12], 1.7. Besides, the PBM binding z-score in test [13] was -0.0388; in [14] it was -0.301; in [15], -0.135; in [16], -0.403; in test [17] it was -0.283; in test [18] it was -0.0864. The results for the PBM binding z-score in [19] and in test [20] were -0.272 and 0.887, respectively.

As for ATCTCTAGGTAGCCAAGTTCAGTGAATGCCGAAC, the PBM binding z-score was -0.0679 in test [1]; -0.0761 in [2]; 0.135 in test [3]; 0.15 in [4]; 0.335 in test [5]; 0.168 in test [6]. The PBM binding z-score in [7] was -0.118; in [8], -0.148; in test [9], -0.248; in [10] it was -0.291; in [11] it was 0.328; in [12], 0.377. Also, the PBM binding z-score in test [13] was -0.173; in test [14], 0.614; in test [15], 0.13; in test [16], 1.2; in [17], 0.957; in [18], 0.266. The PBM binding z-score in test [19] is 0.228; in [20], 0.669.

Take ATAACAAGGTGATCGTGAGGTCGTTGATACTAAC: the PBM binding z-score in test [1] turned out to be 1.71; in test [2] it was 1.19; in test [3], 0.521; in [4], 1.1; in [5], 0.521; in test [6] it was 1.89. For the same sequence, the PBM binding z-score was 0.967 in test [7]; 0.692 in [8]; 0.235 in [9]; 0.705 in test [10]; 1.16 in test [11]; 1.89 in test [12]. Moreover, the PBM binding z-score in [13] stood at 1.52; in test [14], 0.304; in test [15], 0.85; in test [16] it was 3.06; in test [17], 1.63; in test [18], 2.01. For the same sequence, the PBM binding z-score turned out to be 0.293 in [19] and 1.51 in test [20].

Values taken from the supplement of paper PMC6555819.
